Measured values: paper PMC4081100, “A DNA-binding-site landscape and regulatory network analysis for NAC transcription factors in Arabidopsis thaliana”

How the values were obtained:
Assay in all cases: universal protein binding microarray (PBM); transcription factors of Arabidopsis thaliana; high values mean tight binding
GST-ANAC092(1-176) = target: T1, GST-ANAC092(1-176) (Arabidopsis thaliana, UniProt Q9FKA0 1-176); conditions: protein: recombinant; tags: GST; chain copies: 2; dsDNA, one strand shown
T1 sequence: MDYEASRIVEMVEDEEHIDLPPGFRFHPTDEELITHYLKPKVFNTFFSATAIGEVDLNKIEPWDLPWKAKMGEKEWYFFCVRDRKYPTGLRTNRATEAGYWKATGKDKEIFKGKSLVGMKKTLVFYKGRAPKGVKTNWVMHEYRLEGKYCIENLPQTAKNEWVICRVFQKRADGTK
Method in brief: (§1)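 GST-tagged NAC-domain, full-length or DNA-binding-domain proteins were induced in cells, with zinc acetate added for zinc-finger proteins. They were purified on glutathione–Sepharose 4B and quantified by A280 or anti-GST western blot. Each was applied at 200 to 500 nM final, in duplicate, to custom all-10-mer Agilent 4 × 180K arrays made double-stranded by primer extension, with gapped and ungapped 8-mers scored. Binding is the normalised enrichment score (E-score).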

GST-NTL6(1-168) = GST-NTL6(1-168) (Arabidopsis thaliana, UniProt Q9SCK6 1-168); conditions: protein: recombinant; tags: GST; chain copies: 2; dsDNA, one strand shown
Method in brief: as §1

GST-ANAC019 NAC domain = target: T2, GST-ANAC019 NAC domain (Arabidopsis thaliana, UniProt Q9C932 14-162); conditions: protein: recombinant; tags: GST; chain copies: 2; dsDNA, one strand shown
T2 sequence: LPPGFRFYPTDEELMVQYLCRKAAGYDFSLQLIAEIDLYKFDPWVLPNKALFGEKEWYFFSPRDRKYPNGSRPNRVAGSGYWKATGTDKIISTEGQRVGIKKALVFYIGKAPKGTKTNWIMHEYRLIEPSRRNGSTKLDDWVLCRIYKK
Method in brief: as §1

GST-ANAC055(1-171) = target: T3, GST-ANAC055(1-171) (Arabidopsis thaliana, UniProt Q9LDY8 1-171); conditions: protein: recombinant; tags: GST; chain copies: 2; dsDNA, one strand shown
T3 sequence: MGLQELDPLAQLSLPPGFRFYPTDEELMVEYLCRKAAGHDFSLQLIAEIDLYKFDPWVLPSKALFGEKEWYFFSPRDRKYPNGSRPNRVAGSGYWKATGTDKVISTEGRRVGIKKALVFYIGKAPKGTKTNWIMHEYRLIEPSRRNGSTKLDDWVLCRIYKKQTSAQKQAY
Method in brief: as §1

GST-ATAF1 NAC domain = target: T4, GST-ATAF1 NAC domain (Arabidopsis thaliana, UniProt Q39013 7-158); conditions: protein: recombinant; tags: GST; chain copies: 2; dsDNA, one strand shown
T4 sequence: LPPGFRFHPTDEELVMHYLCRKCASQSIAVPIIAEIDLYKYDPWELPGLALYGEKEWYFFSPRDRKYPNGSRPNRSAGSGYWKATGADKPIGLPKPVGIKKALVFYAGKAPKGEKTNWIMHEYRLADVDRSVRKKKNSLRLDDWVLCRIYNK
Method in brief: as §1

[1] = target: T5, GST-ANAC092(1-285) full length (Arabidopsis thaliana, UniProt Q9FKA0 1-285); conditions: protein: recombinant; tags: GST; chain copies: 2; dsDNA, one strand shown
T5 sequence: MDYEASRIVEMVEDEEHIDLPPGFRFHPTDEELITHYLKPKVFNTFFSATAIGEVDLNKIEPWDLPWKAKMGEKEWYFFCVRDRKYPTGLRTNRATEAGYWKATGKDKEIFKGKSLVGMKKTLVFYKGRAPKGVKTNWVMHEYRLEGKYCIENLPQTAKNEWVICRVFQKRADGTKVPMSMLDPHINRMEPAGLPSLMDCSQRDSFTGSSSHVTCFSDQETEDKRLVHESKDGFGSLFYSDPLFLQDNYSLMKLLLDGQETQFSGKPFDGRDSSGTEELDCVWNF
Method in brief: as §1

GST-NAP(1-166) = target: T6, GST-NAP(1-166) (Arabidopsis thaliana, UniProt O49255 1-166); conditions: protein: recombinant; tags: GST; chain copies: 2; dsDNA, one strand shown
T6 sequence: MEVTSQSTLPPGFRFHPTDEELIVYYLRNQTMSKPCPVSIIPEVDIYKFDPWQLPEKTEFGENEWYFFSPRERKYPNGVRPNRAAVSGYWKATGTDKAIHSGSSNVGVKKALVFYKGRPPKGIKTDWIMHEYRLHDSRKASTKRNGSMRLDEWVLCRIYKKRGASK
Method in brief: as §1

GST-NTL8 NAC domain = target: T7, GST-NTL8 NAC domain (Arabidopsis thaliana, UniProt Q9XIN7 14-156); conditions: protein: recombinant; tags: GST; chain copies: 2; dsDNA, one strand shown
T7 sequence: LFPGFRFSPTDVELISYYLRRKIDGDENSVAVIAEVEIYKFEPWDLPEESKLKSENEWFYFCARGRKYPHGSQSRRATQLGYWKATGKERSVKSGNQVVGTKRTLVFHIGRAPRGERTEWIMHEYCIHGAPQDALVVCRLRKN
Method in brief: as §1

GST-SND1(1-203) = target: T8, GST-SND1(1-203) (Arabidopsis thaliana, UniProt Q9LPI7 1-203); conditions: protein: recombinant; tags: GST; chain copies: 2; dsDNA, one strand shown
T8 sequence: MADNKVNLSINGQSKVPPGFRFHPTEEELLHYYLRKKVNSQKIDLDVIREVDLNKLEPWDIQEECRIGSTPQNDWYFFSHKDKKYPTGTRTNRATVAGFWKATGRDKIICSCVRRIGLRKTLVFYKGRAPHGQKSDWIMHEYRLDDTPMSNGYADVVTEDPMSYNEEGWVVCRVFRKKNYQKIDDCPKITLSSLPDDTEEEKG
Method in brief: as §1

GST-VND7 NAC domain = target: T9, GST-VND7 NAC domain (Arabidopsis thaliana, UniProt Q9C8W9 9-158); conditions: protein: recombinant; tags: GST; chain copies: 2; dsDNA, one strand shown
T9 sequence: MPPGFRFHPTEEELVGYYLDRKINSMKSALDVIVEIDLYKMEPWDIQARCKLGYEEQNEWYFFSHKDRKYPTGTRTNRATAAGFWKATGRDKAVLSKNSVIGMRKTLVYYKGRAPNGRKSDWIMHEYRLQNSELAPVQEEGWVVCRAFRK
Method in brief: as §1

GST-WRKY1(266-371) = GST-WRKY1(266-371) (Arabidopsis thaliana, UniProt Q9SI37 266-371); conditions: protein: recombinant; tags: GST; dsDNA, one strand shown
Method in brief: as §1

GST-VND3 NAC domain = target: T10, GST-VND3 NAC domain (Arabidopsis thaliana, UniProt Q9FH59 12-162); conditions: protein: recombinant; tags: GST; chain copies: 2; dsDNA, one strand shown
T10 sequence: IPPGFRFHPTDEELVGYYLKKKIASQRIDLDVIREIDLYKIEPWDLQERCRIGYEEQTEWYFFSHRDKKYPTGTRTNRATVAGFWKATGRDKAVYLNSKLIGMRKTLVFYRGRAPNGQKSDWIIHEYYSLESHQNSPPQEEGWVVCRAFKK
Method in brief: as §1

GST-NST2(1-184) = target: T11, GST-NST2(1-184) (Arabidopsis thaliana, UniProt Q9M274 1-184); conditions: protein: recombinant; tags: GST; chain copies: 2; dsDNA, one strand shown
T11 sequence: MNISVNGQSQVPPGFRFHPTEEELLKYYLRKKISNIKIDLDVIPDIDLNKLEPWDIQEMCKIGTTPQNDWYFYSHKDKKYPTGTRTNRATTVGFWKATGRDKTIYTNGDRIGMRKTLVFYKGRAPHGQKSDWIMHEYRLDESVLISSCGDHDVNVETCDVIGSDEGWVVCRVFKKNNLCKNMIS
Method in brief: as §1

Chain of GST-NTL6(1-168) (Q9SCK6 1-168): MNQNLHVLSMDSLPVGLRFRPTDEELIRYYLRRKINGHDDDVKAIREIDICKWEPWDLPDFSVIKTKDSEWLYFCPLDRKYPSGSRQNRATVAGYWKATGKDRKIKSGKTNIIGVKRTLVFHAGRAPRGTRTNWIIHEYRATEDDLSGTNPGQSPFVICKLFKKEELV
Chain of GST-WRKY1(266-371) (Q9SI37 266-371): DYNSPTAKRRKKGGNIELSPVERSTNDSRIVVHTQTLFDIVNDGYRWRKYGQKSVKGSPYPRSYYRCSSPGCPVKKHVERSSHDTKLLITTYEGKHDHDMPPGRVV

Sequence	binding signal (GST-ANAC092(1-176))	binding signal (GST-NTL6(1-168))	binding signal (GST-ANAC019 NAC domain)	binding signal (GST-ANAC055(1-171))	binding signal (GST-ATAF1 NAC domain)	binding signal [1]	binding signal (GST-NAP(1-166))	binding signal (GST-NTL8 NAC domain)	binding signal (GST-SND1(1-203))	binding signal (GST-VND7 NAC domain)	binding signal (GST-WRKY1(266-371))	binding signal (GST-VND3 NAC domain)	binding signal (GST-NST2(1-184))
CAGTCAAA	0.125 E-score	0.0796 E-score	0.0978 E-score	0.063 E-score	0.11 E-score	0.0634 E-score	0.0821 E-score	0.104 E-score	0.124 E-score	0.0973 E-score	0.478 E-score		
CAAGTCAG						0.11 E-score			0.0706 E-score		0.417 E-score	0.0527 E-score	
GTCAAAAC					0.178 E-score	0.11 E-score	0.111 E-score	0.0569 E-score	0.148 E-score		0.447 E-score	0.176 E-score	
GTCAACAA		0.0834 E-score		0.163 E-score	0.191 E-score	0.136 E-score	0.075 E-score	0.0573 E-score	0.177 E-score	0.07 E-score	0.478 E-score		0.101 E-score
ACGCGACC	0.283 E-score		0.0639 E-score			0.423 E-score			0.367 E-score	0.0778 E-score	0.342 E-score		0.0828 E-score
AAGGTAAG	0.0968 E-score	0.306 E-score	0.175 E-score		0.11 E-score	0.225 E-score		0.402 E-score	0.2 E-score			0.113 E-score	0.144 E-score
ACCGTCAA			0.156 E-score			0.117 E-score	0.092 E-score		0.148 E-score		0.41 E-score	0.126 E-score	
ATAAGGAA	0.118 E-score	0.423 E-score		0.0899 E-score	0.129 E-score	0.217 E-score		0.332 E-score	0.201 E-score			0.152 E-score	0.136 E-score
CAGGGAAA	0.141 E-score	0.0693 E-score	0.115 E-score			0.102 E-score		0.407 E-score	0.0967 E-score			0.0593 E-score	
CCACGCTA	0.405 E-score		0.155 E-score			0.432 E-score		0.0925 E-score	0.329 E-score			0.0665 E-score	0.219 E-score
GCTAAGTA		0.429 E-score					0.0551 E-score		0.121 E-score			0.0851 E-score	
CACGCATA	0.397 E-score			0.0626 E-score		0.411 E-score	0.147 E-score		0.18 E-score			0.116 E-score	0.121 E-score
CACTCAAC	0.4 E-score	0.0871 E-score	0.151 E-score	0.139 E-score	0.0909 E-score	0.424 E-score			0.243 E-score			0.089 E-score	0.237 E-score
CCCTCCCC	0.299 E-score	0.353 E-score	0.226 E-score		0.121 E-score	0.308 E-score		0.336 E-score	0.405 E-score	0.198 E-score	0.0672 E-score		0.169 E-score
ACACTCCA	0.398 E-score		0.0899 E-score	0.15 E-score	0.17 E-score	0.429 E-score			0.278 E-score			0.0605 E-score	0.226 E-score
GTAGTCAA		0.0675 E-score		0.168 E-score	0.191 E-score		0.0663 E-score		0.0829 E-score		0.478 E-score	0.134 E-score	0.112 E-score
AAGGAATC	0.172 E-score	0.42 E-score			0.0816 E-score	0.251 E-score		0.328 E-score	0.292 E-score			0.0823 E-score	0.0867 E-score
